The text below walks through data of ChEMBL document CHEMBL1157539, “Thousands of chemical starting points for antimalarial lead identification” (Nature, 2010).

The structures appear in SMILES notation.

The test relates to Plasmodium falciparum. The test can be described thus: GSK_TCMDC: Inhibition of Plasmodium falciparum 3D7 in whole red blood cells, using parasite LDH activity as an index of growth. Test compounds present at 2uM. Type of test: functional.
As a reminder, the Inhibition is how much of the control response was suppressed. As for `CO/C(=C\C=C\c1cc2cc(Cl)c(Cl)cc2[nH]1)C(=O)NCCCNC12CC3CC(CC(C3)C1)C2`, the Inhibition is 99%.

The compound `CCCCOc1ccc(CNCCCCCCNCc2ccc(OCCCC)c3ccccc23)c2ccccc12.CS(=O)(=O)O` registered an Inhibition of 81%.

`CCCO[C@H](C(=O)OC)[C@@H](CC1Cc2ccccc2C1)C(=O)NCCC1=CCCCC1` yielded an Inhibition of 93%.

`CCOc1cc(/C=N/Nc2nc3ccccc3[nH]2)ccc1OCc1ccc([N+](=O)[O-])cc1` registered an Inhibition of 100%.

Consider `CCc1cn2c3c(cc(C(=O)N[C@@H](Cc4ccccc4)[C@H](O)CNCc4ccccc4C)cc13)N(C)S(=O)(=O)CC2.O=CO`, for which the Inhibition came to 98%.

The compound `N#Cc1ccc(-c2ccc(C(=O)NCCCCN3CCC(c4ccc5c(c4OCC(N)=O)CCCC5)CC3)cc2)cc1` came in with an Inhibition of 87%.

`O=[N+]([O-])c1ccc2c(-c3ccccc3)c(-c3ccccc3)n(O)c2c1` displayed an Inhibition of 97%.

With `CC1CCCCN1S(=O)(=O)c1ccc(NC(=O)c2cc(-c3ccccc3O)n[nH]2)cc1` (stereo unspecified), the Inhibition was 90%.

With `CC(=O)NCCNc1nccc(N2CCc3ncnc(Nc4ccc(OCc5ccccn5)c(Cl)c4)c3C2)n1`, the Inhibition was 99%.

On to `Cl.O=S(=O)(NCCCN1CCOCC1)c1ccc2nccc(Nc3ccc(Oc4ccccc4)cc3)c2c1`, for which the Inhibition amounted to 95%.

Compound `CCCCn1c(Sc2ccc(C#N)c([N+](=O)[O-])c2)nnc1-c1cc(OC)cc(OC)c1` returned an Inhibition of 94%.

Compound `Cc1nc2ccc3ccc(CNc4ccc(C(=O)N[C@@H](CCC(=O)O)C(=O)N[C@@H](Cc5cccs5)C(=O)O)c(F)c4)cc3c2c(=O)[nH]1` gave an Inhibition of 97%.

Compound `CCc1cccc2sc(N3CCN(C(=O)c4ccc([N+](=O)[O-])o4)CC3)nc12` returned an Inhibition of 97%.

For the compound `Oc1cc(NCCCNC2CCc3c(Cl)cc(Cl)cc32)nc2ccccc12` (stereo unspecified), the Inhibition stood at 100%.

Consider `COc1ccc2nccc(NC(=O)C3CCC(NCc4ccc5c(c4)NC(=O)CS5)CC3)c2c1` (stereo unspecified), for which the Inhibition was determined as 94%.

The compound `O=C(NC1CCN(Cc2ccc(F)cc2)CC1)c1ccc(-c2cccc(C(F)(F)F)c2)s1.O=C(O)C(F)(F)F` registered an Inhibition of 83%.

`C(=N\Nc1nccc2sc(-c3cccnc3)cc12)/c1cccnc1`: the Inhibition is listed as 98%.

`CC(=O)N(C)c1cccc(C(=O)Nc2cccc(-c3cccc(-c4nc5cccc(C)c5[nH]4)c3)c2)c1` gave an Inhibition of 89%.

Compound `Fc1ccc(-c2cncc(-c3ccc(F)cc3)n2)cc1` displayed an Inhibition of 99%.

Compound `CN1CCN(c2cc(-c3ccncc3)nc(-c3cccnc3)n2)CC1` displayed an Inhibition of 100%.

Compound `Cc1ccc(F)c(C(=O)Nc2cccc(-c3nn4ccccc4c3-c3ccnc(Nc4cccc(F)c4)n3)c2)c1F` showed an Inhibition of 98%.

Regarding `CCn1c(-c2nonc2N)nc2c(-c3cccc(NC(=O)Nc4ccc(Cl)cc4)c3)ncc(OCCCN)c21.O=C(O)C(F)(F)F`, the Inhibition was found to be 96%.

As for `Cc1ccccc1NC(=S)NC1CCN(CCCCCNC(=O)/C=C/c2ccc(Cl)c(Cl)c2)CC1`, the Inhibition is listed as 99%.

In the case of `COc1cc2c(cc1C(F)(F)F)N(C(=O)Nc1cc(F)cc(-c3cccnn3)c1)CC2`, the Inhibition is reported as 90%.

Compound `Cc1cc(N2CCN(C3CCCCC3)CC2)nc2cccc(O)c12` displayed an Inhibition of 100%.

`NCCNc1ccc([N+](=O)[O-])cc1C(=O)Nc1cccc(C(F)(F)F)c1` registered an Inhibition of 94%.

The compound `Br.COc1ccc(OCCCON2C(=N)N=C(N)NC2(C)C)cc1` returned an Inhibition of 97%.

`COc1cccc(NC(=O)N2CCOC(CCN3CCC4(CCc5ccccc54)CC3)(c3ccc(Cl)c(Cl)c3)C2)c1` (stereo unspecified) came in with an Inhibition of 94%.

As to `COc1cc2nc(N3CC(C)N(C(=O)Cc4ccc(-c5ccccc5)cc4)C(C)C3)nc(N)c2cc1OC` (stereo unspecified), the Inhibition turned out to be 100%.

As for `O=C(Nc1nc2ccc(Cl)cc2s1)c1csnn1`, the Inhibition was 96%.

Turning to `O=C(Nc1ccc(Oc2ccccc2)cc1)N1CCC(CCN2CCC(c3c[nH]c4ccccc34)CC2)CC1`, the Inhibition was found to be 100%.

In turn, `CN(Cc1cccc(O)c1)C1CCCN(c2cc(NC(=O)c3ccc(F)cc3)ccn2)C1.O=C(O)C(F)(F)F` (stereo unspecified) showed an Inhibition of 91%.

Regarding `CCOC(=O)c1ccc(-c2c(C(F)(F)F)noc2-c2cc(CC)c(OC)cc2O)o1`, the Inhibition is reported as 100%.

Consider `CC(C)NCc1cccc(-c2cccc(-c3nc4cc(F)ccc4[nH]3)c2)c1.O=C(O)C(F)(F)F`, for which the Inhibition came out at 100%.

As to `COc1ccc(-c2cccc(CNCc3ccc(F)cc3)c2)cc1S(=O)(=O)NCCN1CCCC1.O=C(O)C(F)(F)F`, the Inhibition is reported as 100%.

`O=C(/C=C/c1c(Cl)cccc1Cl)NC1CCC(CN2CCC(c3c[nH]c4ccncc34)CC2)CC1` (stereo unspecified) gave an Inhibition of 99%.
